Source: PubChem BioAssay AID376 (PDSP, 2006)
About 250 (12%) of roughly 2,000 compounds were called active. The sample holds actives, similar compounds and a random draw of the others, so the mix is not that of the screen. No stated cut-off is given here; in the data, active means hERG blockade below about -20% or above about 20%; inactive means in between.

Biological target: Voltage-gated inwardly rectifying potassium channel KCNH2 (Homo sapiens) (UniProt Q12809)
Assay: KCNH2 potassium channel function modulators, cell-based (AID 376);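 further: 0% = buffer alone and 100% = reference blocker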
Details: hERG-expressing cells, channel activity single-concentration screen; concentration not given here

Sequence of Voltage-gated inwardly rectifying potassium channel KCNH2 (Homo sapiens) (Q12809 whole entry, looked up): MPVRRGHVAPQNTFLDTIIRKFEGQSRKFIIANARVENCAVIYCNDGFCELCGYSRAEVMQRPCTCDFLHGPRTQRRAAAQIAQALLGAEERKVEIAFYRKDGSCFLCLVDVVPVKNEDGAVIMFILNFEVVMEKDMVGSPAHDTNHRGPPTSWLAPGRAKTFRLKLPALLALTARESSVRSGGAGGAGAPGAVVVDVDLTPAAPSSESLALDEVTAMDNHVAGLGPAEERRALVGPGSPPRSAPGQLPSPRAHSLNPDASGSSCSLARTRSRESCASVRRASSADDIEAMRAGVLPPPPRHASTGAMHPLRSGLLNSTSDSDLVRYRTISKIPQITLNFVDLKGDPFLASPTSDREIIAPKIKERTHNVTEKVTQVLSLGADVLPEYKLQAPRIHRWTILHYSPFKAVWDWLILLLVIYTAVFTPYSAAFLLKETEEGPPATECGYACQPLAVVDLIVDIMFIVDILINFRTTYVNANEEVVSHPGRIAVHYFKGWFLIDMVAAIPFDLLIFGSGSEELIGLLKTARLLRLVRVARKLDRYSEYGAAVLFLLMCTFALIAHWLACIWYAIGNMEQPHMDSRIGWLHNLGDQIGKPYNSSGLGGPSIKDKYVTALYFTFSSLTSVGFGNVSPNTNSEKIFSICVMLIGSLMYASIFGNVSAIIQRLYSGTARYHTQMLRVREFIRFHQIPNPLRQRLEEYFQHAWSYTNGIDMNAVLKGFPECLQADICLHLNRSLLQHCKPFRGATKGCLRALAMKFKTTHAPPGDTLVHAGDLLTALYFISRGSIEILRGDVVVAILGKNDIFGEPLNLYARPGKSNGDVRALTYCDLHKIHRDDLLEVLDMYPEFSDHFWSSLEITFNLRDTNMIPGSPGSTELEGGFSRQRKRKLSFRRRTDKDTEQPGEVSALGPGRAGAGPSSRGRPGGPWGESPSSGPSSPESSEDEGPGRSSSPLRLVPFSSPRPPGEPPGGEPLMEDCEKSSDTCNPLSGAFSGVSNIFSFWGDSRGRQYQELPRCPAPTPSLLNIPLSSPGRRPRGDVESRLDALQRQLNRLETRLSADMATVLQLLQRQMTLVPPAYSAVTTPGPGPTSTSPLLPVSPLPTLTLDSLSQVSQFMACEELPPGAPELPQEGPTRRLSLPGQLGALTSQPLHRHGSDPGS

Structure (SMILES)	hERG blockade
O=C(O)C1C2OC(C(Br)C2Br)C1C(=O)O (stereo not given)	-2.82% (inactive)
O=C(CCN1CCOCC1)Nc1ccc(F)cc1F	4.1% (inactive)
OC1CC2CCC(C1)N2CCCN1c2ccccc2Sc2ccc(Cl)cc21 (stereo not given)	89.8% (active)
c1c[nH]c(CN2CCOCC2)n1	2.23% (inactive)
Clc1cccc(Cl)c1C(Nc1nncs1)Nc1nncs1	-3.96% (inactive)
O=C(O)C1C2C=CC(O2)C1C(=O)Nc1ccccc1 (stereo not given)	-12.4% (inactive)
Nc1ccccc1SCc1csc(-c2ccc(Cl)cc2)n1	4.83% (inactive)
O=C(O)C1CCN(Cc2oc(CO)cc(=O)c2O)C1 (stereo not given)	3.01% (inactive)
c1ccc(CCN2CCN=C2Cc2ccccc2)cc1	11.4% (inactive)
CC12CCC(=O)C=C1CCC1C2CCC2(C)C(C(=O)Cn3cnc4c(=S)nc[nH]c43)CCC12 (stereo not given)	12.1% (inactive)
Cc1c(Cl)c(S(N)(=O)=O)cc(S(N)(=O)=O)c1NC(=O)c1ccc(Cl)cc1	12.5% (inactive)
OCCCNCc1ccncc1	-7.86% (inactive)
CCOC(=O)Cn1c(C(F)(F)F)nc2nc(Cl)c(Cl)nc21	13.4% (inactive)
O=C(O)C1C2C=CC(O2)C1C(=O)NCc1ccncc1 (stereo not given)	-11% (inactive)
CC1(C)N=C(N)N=C(N)N1CCCCc1ccccc1	-14.1% (inactive)
CC(CCC(=O)O)(c1ccc(O)cc1)c1ccc(O)cc1	4.36% (inactive)
O=C1c2ccccc2C(=O)c2c1ccc(N1C(=O)c3ccccc3C1=O)c2-c1c(N2C(=O)c3ccccc3C2=O)ccc2c1C(=O)c1ccccc1C2=O	15.5% (inactive)
N=C1C=CC(=C(c2ccc(N)cc2)c2ccc(N)cc2)C=C1	9.77% (inactive)
OCCCN=C1CCCCC1	13.3% (inactive)
CC(C(=O)c1ccncc1)c1ccccn1 (stereo not given)	-1.76% (inactive)
O=C(O)CNc1ccc(C(=O)O)cc1	1.76% (inactive)
N=C(N)c1ccc(C=Cc2ccc(C(=N)N)cc2)cc1	30.2% (active)
SC1CCCN(Cc2ccccc2)C1 (stereo not given)	10.8% (inactive)
CC(C)c1ccc(C(C(=O)O)=C(O)C(=O)O)cc1	6.01% (inactive)
CC(NCCN(C)C)C1CCC2C3CCc4cc(O)ccc4C3CCC12C (stereo not given)	22.1% (active)

Structure (SMILES)	hERG blockade
CC(=O)OC1CCC2(C)C(=CCC3C2CCC2(C)C3CC3OC4(CCC(C)CN4)C(C)C32)C1 (stereo not given)	-9.31% (inactive)
O=C(O)c1ccc(S(=O)(=O)N=Nc2c(O)[nH]c3ccccc23)cc1	-4.01% (inactive)
Cn1cnc([N+](=O)[O-])c1SCC(=O)O	2.91% (inactive)
Nc1ccc(S(=O)(=O)NCCS(=O)(=O)O)cc1	-20.3% (active)
Cc1ncc(CN=Cc2ccc(Cl)cc2)c(N)n1	6.55% (inactive)
Oc1cccnc1CN1CCCCC1	-6.51% (inactive)
CCN(CC(=O)O)CC(=O)O	4.67% (inactive)
CN1CCCC1c1cccnc1.O=C(O)c1ccccc1O.O=C([OH2+])c1ccccc1O.O=C([OH2+])c1ccccc1O.O=C([OH2+])c1ccccc1O.[Cu+2] (stereo not given)	26% (active)
Oc1c(Cl)cc(C(c2cc(Cl)c(O)c(Cl)c2)C(c2cc(Cl)c(O)c(Cl)c2)c2cc(Cl)c(O)c(Cl)c2)cc1Cl	25.7% (active)
Nc1nc(N)c(CCCCc2ccccc2)c(N)n1	26.6% (active)
C=CCC(C(=O)O)c1ccccc1 (stereo not given)	-1.33% (inactive)
OCC1OC(n2cnc3c(C=C(O)c4ccccc4)ncnc32)C(O)C1O (stereo not given)	9.21% (inactive)
CNCC(Cl)=NS(=O)(=O)c1ccc(C)cc1	2.08% (inactive)
O=C1C(=Cc2ccccc2)C(NC2CCCCC2)c2ccccc21 (stereo not given)	-0.193% (inactive)
Cc1cc(N)c2cc(OCCOc3ccc4nc(C)cc(N)c4c3)ccc2n1	38.9% (active)
COc1cccc2c1C(=O)c1c(O)c3c(c(O)c1C2=O)CC(O)(C(=O)CO)CC3OC1CC(N)C(O)C(C)O1 (stereo not given)	3.44% (inactive)
N#CCCSC(=S)C1CCCC1=N (stereo not given)	14.7% (inactive)
N=C(N)SCCSC(=N)N	9.63% (inactive)
Clc1ccc2c(NC3CCC(N4CCCCC4)CC3)ccnc2c1 (stereo not given)	53.4% (active)
N#Cc1c(NC(=O)C(F)(F)F)sc2c3c(=O)c4ccccc4c(=O)c=3oc3ccccc3c12	59% (active)
CC(C)(N)C(=O)NC1C(=O)N2C1SC(C)(C)C2C(=O)O (stereo not given)	-3.34% (inactive)
COc1ccc(C[N+](C)(C)N)cc1OC	-25.5% (active)
CSc1ccc2c(c1)N(CCCN(C)C)c1ccccc1S2	90.6% (active)
OCC1CCCC(n2cnc3c(=S)nc[nH]c32)O1 (stereo not given)	-13.5% (inactive)
CC(CCC(=O)O)C1CCC2C3C(O)CC4CC(O)CCC4(C)C3CC(O)C12C (stereo not given)	5.61% (inactive)
